This is an account of results in the supplement of paper PMC10720658.

This assay has as its system AEK1 (Tb927.3.2440). The assay is described as follows: percent reduction in TR-FRET probe signal relative to DMSO control; higher = stronger displacement of ATP-site probe (binding). To be noted: 1 µM; incubation time 1 h. In general terms: TR-FRET usually uses a lanthanide donor and a delayed reading to cut background.

Structures are written as SMILES. ± gives the standard deviation of the averaged measurements.

As for `COc1cc2ncc(-c3ccccc3)nc2cc1OC` [Tyrphostin AG 1296], the “percent reduction in TR-FRET probe signal” value (from here on “percent reduction”) is -3.11 ± 5.3%.

For the molecule `O=C(O)c1ccc(Nc2ncc3c(n2)-c2ccc(Cl)cc2C(c2c(F)cccc2F)=NC3)cc1`, the “percent reduction” value is -4.14 ± 5.4%.

Consider `C=CC(=O)Nc1cc(Nc2nccc(-c3cn(C)c4ccccc34)n2)c(OC)cc1N(C)CCN(C)C`, for which the “percent reduction” value is -8.86 ± 8.3%.

For the molecule `COc1ccc(-c2cc3c(C)nc(N)nc3n([C@H]3CC[C@H](OCCO)CC3)c2=O)cn1`, the “percent reduction” value is -8.41 ± 7.5%.

Take `CCN1CCN(Cc2ccc(C(=O)Nc3ccc(C)c(Oc4ccc5c(c4)CC(=O)N5)c3)cc2C(F)(F)F)CC1`: the “percent reduction” value is -7.33 ± 8.7%.

Regarding `CN1CCN(c2cccc(Nc3nc4c(-c5ccc(S(C)(=O)=O)cc5)cccn4n3)c2)CC1`, the “percent reduction” value came to 7.3 ± 6.6%.
